Measured values from PubChem BioAssay AID624330 (Southern Research Specialized Biocontainment Screening …, 2012).
Hit rate of the full screen: of about 340,000 compounds, about 2,100 (0.62%) were called active. Not all results are given here. Entries with a potency or affinity are not part of this list. Unmarked numbers belong to inactive results.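 Rule for the calls: active = first-screen hits whose inhibition reached a set limit at any dose in the follow-up dose series; inconclusive = inhibition above the set first-screen limit but never retested; inactive = the rest.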

What follows are compounds tested against Rac GTPase-activating protein 1 (Homo sapiens) (UniProt Q9H0H5) (assay: MgcRacGAP GTPase-activating activity inhibitors, confirmation, biochemical, ADP Hunter fluorescence, primary and confirmatory (AID 624330;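 note: fluorescence reports GDP produced by GAP-driven GTP hydrolysis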)). Conditions: MgcRacGAP-stimulated Rac1 GTP hydrolysis, at 30 µM, hits give high values, GST-tagged Rac1 F28L mutant substrate.
Chain of Rac GTPase-activating protein 1 (Homo sapiens) (Q9H0H5 whole entry, looked up): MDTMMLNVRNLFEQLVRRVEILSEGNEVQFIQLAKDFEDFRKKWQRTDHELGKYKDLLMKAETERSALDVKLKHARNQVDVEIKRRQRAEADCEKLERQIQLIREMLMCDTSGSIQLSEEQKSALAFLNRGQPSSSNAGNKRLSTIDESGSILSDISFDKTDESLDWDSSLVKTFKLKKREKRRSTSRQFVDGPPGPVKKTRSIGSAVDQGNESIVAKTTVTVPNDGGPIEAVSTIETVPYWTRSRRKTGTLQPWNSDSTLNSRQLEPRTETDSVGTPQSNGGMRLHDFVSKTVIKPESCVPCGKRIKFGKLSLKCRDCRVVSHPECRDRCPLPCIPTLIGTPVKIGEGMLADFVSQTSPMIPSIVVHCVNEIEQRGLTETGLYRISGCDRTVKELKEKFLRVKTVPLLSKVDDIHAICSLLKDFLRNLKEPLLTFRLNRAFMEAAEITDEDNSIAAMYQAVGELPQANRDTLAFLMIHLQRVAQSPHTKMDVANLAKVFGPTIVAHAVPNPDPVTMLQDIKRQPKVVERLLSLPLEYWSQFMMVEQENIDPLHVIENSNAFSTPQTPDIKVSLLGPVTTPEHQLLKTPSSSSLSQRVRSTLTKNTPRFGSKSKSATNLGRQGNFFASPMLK

SMILES	inhibition [%]
O=C(Cc1ccc(Cl)cc1)Nc1ccc2c(c1)C(=O)NC2=O	10.3
COc1ccc(-c2c(-c3ccsc3)oc(=O)c3cc(OC)c(OC)cc23)cc1	3.56
O=C(O)c1ccc(-n2c(/C=C/c3ccccc3)nc3ccccc3c2=O)cc1	-4
O=C(O)c1cccc(-n2c(/C=C/c3ccccc3)nc3ccccc3c2=O)c1	-7.35
CCOc1cc(/C=C/c2nc3ccccc3c(=O)[nH]2)ccc1O	11.1
COc1ccc(/C=C/c2ccc3cccc(O)c3n2)cc1Br	5.56
COc1ccc(/C=N/Nc2nc3ccccc3c(=O)n2-c2ccccc2)cc1OC	8.28
COc1cc(/C=C/c2ccc3cccc(O)c3n2)cc(OC)c1OC	3.89
Cc1cc(C)cc(Nc2c3c(nc4ncnn24)CCC3)c1	8.12
CCC1=C(OC(=O)N(CC)CC)N2C(=O)OC(=NCCOC)[C@]2(Cc2ccccc2)[C@H]2C1=CC[C@H]1C(=O)N(CC(=O)OC)C(=O)[C@H]12	11.9
CN(C(=O)c1cccc(NC(=O)Cc2ccc(NC(=O)C3CCN(C(=O)C4CC4)CC3)cc2)c1)C1CCC1	6.53
O=C(NCc1cccnc1)C1CC(c2cccc(Br)c2)=NO1 (configuration not stated)	0.07
CC(C(=O)NCc1ccc(F)cc1)c1ccc([N+](=O)[O-])cc1 (configuration not stated)	8.32
CN1CCN(S(=O)(=O)c2ccc(Oc3ccc(F)cc3Br)nc2)CC1	6.58
CCC1CCCCN1C(=S)NC(=O)c1cc(Br)ccc1Cl (configuration not stated)	4.56
CCc1nnc(NC(=O)Cn2nnc(-c3ccccc3F)n2)s1	5.2
CCCCCCCn1c2c(c(=N)c3ccccc31)CCC2	9.88
CCCCCn1c2c(c(=N)c3ccccc31)CCC2	7.04
O=C(CN1CCC(NC(=O)Nc2ccccc2)CC1)Nc1ccccc1F	5.94
Cc1ccc(S(=O)(=O)N(C)c2ccccc2C(=O)N2CCOCC2)cc1	6.35
O=C(Cc1ccc(Br)cc1)NCCc1ccc(F)cc1	9.29
COc1ccc(S(=O)(=O)NC(C)C(=O)N2CCCC2)cc1Cl (configuration not stated)	1.21
COc1cccc(Nc2nc(-c3cccnc3)cs2)c1	10.7
CN(C)c1ccc(Nc2nc(-c3cccnc3)cs2)cc1	14.4
Cc1cccc(Nc2nc(-c3ccc(O)cc3O)cs2)n1	-2.8
Cc1ccc(-c2csc(Nc3ccccn3)n2)cc1	14

SMILES	inhibition [%]
COc1ccc(-c2csc(Nc3ccccc3)n2)cc1	15.5
Cc1ccnc(Nc2nc(-c3ccc(O)cc3O)cs2)c1	15.2
CCOc1ccc(Nc2nc(-c3cccnc3)cs2)cc1	6.12
c1ccc(-c2csc(Nc3ccccn3)n2)cc1	13.5
Cc1cccc2cc(COC(=O)COc3ccccc3)c(=O)[nH]c12	12
CCC(=O)Oc1ccc(NC(=O)CSCc2ccccc2)cc1	13.9
COc1ccc(CCNC(=O)COC(=O)Cc2ccccc2[N+](=O)[O-])cc1	3.96
CCOC(=O)c1ccc(S(=O)(=O)N2CC(=O)Nc3ccccc32)cc1	8.64
c1ccc(-c2csc(Nc3cccnc3)n2)cc1	3.24
c1coc(CNc2nc(-c3ccncc3)cs2)c1	5.25
Cc1ccc(Nc2nc(-c3c(C)nc4ncccn34)cs2)cc1	11.3
Cc1nc2ncccn2c1-c1csc(Nc2ccccc2)n1	11
c1cncc(Nc2nc(-c3ccncc3)cs2)c1	6.09
CC(=O)Nc1ccc(-c2csc(Nc3ncccn3)n2)cc1	7.36
COc1ccc(-c2csc(NCc3ccco3)n2)cc1	12
c1ccc(-c2csc(Nc3ncccn3)n2)cc1	0.5
O=C(O)CN1C(=O)NC2(CCc3ccccc32)C1=O (configuration not stated)	2.93
Cc1noc(C)c1S(=O)(=O)N1CCCC(C(=O)NCC2CCCO2)C1 (configuration not stated)	4.53
CC(C)c1ccc(NC2CCCN(C(=O)CN3CCOC3=O)C2)cc1 (configuration not stated)	8.4
COc1ccc(NC2CCCN(C(=O)CN3CCOC3=O)C2)cc1OC (configuration not stated)	22.5
CC(C)c1ccc(NC2CCCN(C(=O)CCN3Cc4ccccc4C3=O)C2)cc1 (configuration not stated)	4.84
COc1ccc(NC2CCCN(C(=O)CCCN3CCCCC3=O)C2)cc1 (configuration not stated)	29.9
CC(C)c1ccc(NC2CCCN(C(=O)CCN3CCCO3)C2)cc1 (configuration not stated)	2.53
COc1ccc(NC2CCCN(C(=O)CCN3CCOCC3)C2)cc1 (configuration not stated)	12.5
CN1OC[C@@H]2CN(Cc3cc(Cl)cc(Cl)c3)[C@H](c3cccc(-c4ccc(C#N)cc4)c3)C[C@@H]21	13.8
COc1ccc(OCc2nnc(SCC(=O)N3CCCC3)o2)cc1	5.88

SMILES	inhibition [%]
CC1CN(Cc2ccccc2Cl)CC(C)O1 (configuration not stated)	16.3
O=C(COc1ccccc1[N+](=O)[O-])Nc1cccc(C(=O)Nc2ccccc2C(=O)O)c1	17.3
C=CCC1NS(=O)(=O)O[C@H](CCCC)[C@@H]1O (some centres not stated)	-14.4
O=C(O)CCC(=O)OCCc1cc2ccccc2c(=O)o1	-1.63
O=C(c1ccc(=O)n(Cc2ccc(Cl)c(Cl)c2)c1)N1CCOCC1	1.2
CC(C)N1C(=O)CSC1c1ccc(Br)cc1 (configuration not stated)	9.21
Cc1ccsc1/C=N/NC(=O)c1cccnc1	6.67
COc1ccc(/C=N/NC(=O)c2cccnc2)c2ccccc12	10.9
O=C(N/N=C/c1cccc2ccccc12)c1cccnc1	7.15
Cc1ccccc1/C=N/NC(=O)c1cccnc1	4.63
COc1ccccc1CNC(=O)CCNS(=O)(=O)/C=C/c1ccc(C)cc1	-0.75
COc1cc(N)c2ncccc2c1Cl	7.55
COc1cc(NC(C)CCCN)c2ncccc2c1 (configuration not stated)	-2.49
COc1cc(N)c2ncccc2c1Br	20
COc1cc(NC(C)CCCN)c2ncccc2c1Oc1ccccc1 (configuration not stated)	1.99
COc1cc(NC(=O)c2cccnc2SC)cc(OC)c1OC	9.4
Nc1ccc(Br)c2cccnc12	9.68
CCOC(=O)N1CCN(c2ccc(N3C(=O)CCCC3=O)cc2[N+](=O)[O-])CC1	4.36
O=C(CCNS(=O)(=O)c1ccc2[nH]c(=O)oc2c1)Nc1ccccc1	-24.4
COc1ccc(OC)c(C(C[N+](=O)[O-])c2c(C)cc3ccccn23)c1 (configuration not stated)	5.52
Cc1c(N2CCCCC2)[nH]c2ccccc12	8.41
Cc1cccc(OCC(=O)Nc2ccc(N3CCN(C(=O)c4ccco4)CC3)cc2)c1C	8.56
Cn1c(-c2ccc(F)cc2)cnc1NCc1cccc(F)c1	9.97
Cn1c(-c2ccc(Br)cc2)cnc1NCc1ccc(C#N)cc1	21.2
Cn1c(-c2cccc(Br)c2)cnc1NCc1cccnc1	29.7
COc1cc(CNc2ncc(-c3ccc(Br)cc3)n2C)cc(OC)c1OC	29.8

SMILES	inhibition [%]
Cn1c(-c2ccc(F)cc2)cnc1NCc1ccc(F)cc1	16.6
Cn1c(-c2ccc(Br)cc2)cnc1NCc1cccnc1	18.7
C[C@H](CO)N1C[C@H](C)[C@@H](CN(C)S(=O)(=O)c2ccc(F)cc2)Oc2c(NC(=O)Cc3ccccc3)cccc2C1=O	9.78
CCCc1nc2ccccc2c(=O)n1NC(=O)c1c(O)c2ccccc2n(C)c1=O	-1.3
Cc1ccc(N=C2C(=O)Nc3ccccc32)cc1C	1.21
O=C1Nc2ccccc2C1=Nc1ccc(F)cc1	6.47
COc1cccc(NC(=O)C(c2ccccc2)N2CCNC(=O)C2)c1 (configuration not stated)	-3.03
CN(CC(=O)Nc1c(Cl)cccc1Cl)C(=O)Cc1ccc2c(c1)CCC2	4.3
COc1ccc(/C=C/c2ccc3ccccc3[n+]2C)cc1OC	-0.83
CC[n+]1c(/C=C/c2ccc(OC(C)=O)c(OC)c2)ccc2ccccc21	27
Cc1ccc(N/C=C/C(=O)c2cccs2)cc1	1.9
O=C(/C=C/Nc1ccc(F)cc1)c1cccs1	8.26
COc1ccc(C)cc1N(CC(=O)Nc1cccnc1)S(=O)(=O)c1ccc(C)cc1	3.72
O=C(CCSc1nnc(-c2ccco2)o1)Nc1ccc(Cl)cc1	5.12
Cc1ccc(S(=O)(=O)N2CCOCC2)cc1C(=O)NC1CCCC1	6.35
NC(=S)N/N=C/c1ccccc1O	10.3
COC(=O)c1cccc(/C=N/NC(N)=S)c1O	14.2
COc1ccc(N(C(C)=O)S(=O)(=O)c2cc(OC)ccc2OC)cc1	12.7
COc1cccc(N2CCN(c3ncccn3)CC2)c1	5.71
COc1ccc(N2CCN(c3ccc(N)cc3C#N)CC2)cc1	27.6
COc1ccc(C(=O)N2CCN(c3ncccn3)CC2)cc1	0.88
COc1ccnc(N2CCN(c3ccccc3)CC2)c1C#N	8.98
COc1ccc(C(=O)NCC(=O)OCc2ccc(Br)cc2)cc1	11.1
CC(c1nccs1)N(C)C(=O)CCc1nnc(Cc2c[nH]c3ccccc23)o1 (configuration not stated)	11.5
